Source: PubChem BioAssay
LMNA splice mod = changes lamin A minigene splicing in HeLa cells; actives 0.01% (n = 200,000); HeLa LMNA splicing GFP/RFP minigene ratio, 48 h; Potency, µM (titrated, usually from 46.1 µM), for inactives: at the top dose ratio change, negative = inhibition, hits mostly inhibitors; active means well fitted inhibition curve with a large enough effect in the signal ratio, with a control signal flat, not every such curve was filed as active; inconclusive means small, poorly fitted or top-dose-only effect, or effect the other way, or a change in a side signal; the % refers to the signal ratio; further: potency means the concentration at half of the fitted maximal effect
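S3 HeLa cells stably expressing lamin A-EGFP splicing minigene plus DsRed2, 600 cells/well, 48 h compound exposure at 37C. Laser-scanning cytometry; analysed as GFP (500-530 nm)/RFP (575-640 nm) total intensity ratio; 0.5% DMSO vehicle.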
Luc counter = counter-screen: inhibitors of Kinase-Glo firefly luciferase | Q27757 | Kinase-Glo luciferase, ATP luminescence, 8 min | Potency, µM (series often up to 38.3 µM), without a hit: at the top dose activity change, negative = inhibition, hits mostly inhibitors | actives 0.28% (n = 200,000) | AID 1379; active means well fitted inhibition curve with a large enough effect; inconclusive means small, poorly fitted or top-dose-only effect; further: potency means the concentration at half of the fitted maximal effect; nearly all actives have a fitted effect of over 60% in size
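Recombinant Kinase-Glo luciferase, 10 uM ATP (linear range), luciferin; imidazole pH 7.2 / KCl / MgCl2 / Tween / BSA buffer; 8 min RT; luminescence.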
PNC inhibitor = blocks assembly of the perinucleolar compartment; activity change (PNC), negative = inhibition, % at 10 µM; PC3M PTB-GFP, PNC prevalence imaging, 16 h; hits give low values; AID 2417; actives 3.1% (n = 140,000);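 active means readout at or below -70, meaning at least 70% loss of cells showing the perinucleolar compartment, a nuclear body marking cancer cells; inconclusive means readout between -30 and a set limit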;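 further: plate controls were DMSO wells for no effect and camptothecin positive control wells for full effect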
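Compounds are pinned in duplicate onto adhered PC3M cells stably expressing GFP-tagged PTB and incubated 16 h at 37 C. Cells are then fixed, nuclei stained with Hoechst, and PNC-positive cells counted.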
ALDH1A1 inh = blocks purified human ALDH1A1 activity. P00352. Purified ALDH1A1, NADH fluorescence, propionaldehyde substrate. Potency, µM (series often up to 75.3 µM), inactives show top-dose activity, negative = inhibition, most hits filed as inhibitors. actives 7.3% (n = 220,000). AID 1030;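 further: potency means the concentration at half of the fitted maximal effect; plate controls were no enzyme wells and a reference inhibitor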
Target sequence (P00352 whole entry, looked up): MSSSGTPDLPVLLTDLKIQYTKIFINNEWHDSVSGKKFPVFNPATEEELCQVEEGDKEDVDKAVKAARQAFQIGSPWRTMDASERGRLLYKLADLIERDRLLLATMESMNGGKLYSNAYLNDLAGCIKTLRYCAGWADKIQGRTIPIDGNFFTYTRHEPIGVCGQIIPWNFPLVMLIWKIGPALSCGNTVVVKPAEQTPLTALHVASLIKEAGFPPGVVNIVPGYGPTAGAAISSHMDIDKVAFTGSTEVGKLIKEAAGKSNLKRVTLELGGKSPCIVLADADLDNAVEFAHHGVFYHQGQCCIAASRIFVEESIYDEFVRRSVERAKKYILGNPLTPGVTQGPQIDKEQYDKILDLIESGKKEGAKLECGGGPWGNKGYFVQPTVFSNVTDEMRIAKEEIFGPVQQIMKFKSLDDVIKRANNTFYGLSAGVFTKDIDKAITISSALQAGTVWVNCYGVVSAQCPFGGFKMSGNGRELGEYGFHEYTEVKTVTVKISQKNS
HPGD block = HPGD (human) dehydrogenase inhibition | purified HPGD, NADH fluorescence kinetic, PGE2 substrate | Potency, µM, without a hit: at the highest dose activity change, negative = inhibition, actives largely listed as inhibitors | actives 4.3% (n = 150,000) | AID 894; further: potency means the concentration at half of the fitted maximal effect
Target sequence (P15428 whole entry, looked up): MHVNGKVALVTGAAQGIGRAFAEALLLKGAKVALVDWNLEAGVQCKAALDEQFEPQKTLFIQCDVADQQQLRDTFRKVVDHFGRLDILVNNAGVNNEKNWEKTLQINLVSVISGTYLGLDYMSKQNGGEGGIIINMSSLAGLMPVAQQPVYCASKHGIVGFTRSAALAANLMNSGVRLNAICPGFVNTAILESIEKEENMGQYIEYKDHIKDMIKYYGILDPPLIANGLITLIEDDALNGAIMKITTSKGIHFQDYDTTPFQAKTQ
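20 nM HPGD preincubated 15 min at room temperature with compound in 50 mM Tris-HCl pH 8, 0.01% Tween 20. Started with 1 mM NAD+ and 30 uM prostaglandin E2; NADH fluorescence (360/450 nm) read 5 times over 30-s intervals, last minus first.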
Numbers without * were called inactive; u = inconclusive; x = no result given; [ ] = dose if it differs, or a comment. Compounds with a hit are over-represented: about 10% of the library has one in this group of screens. Unless noted, the call rests on the fitted dose curve; in most records, active means well fitted inhibition curve with a large enough effect (not every such curve was filed as active); inconclusive means small, poorly fitted or top-dose-only effect, or another doubt; inactive means no such curve, though single readings can be large or run the other way. Unless noted, on the % scale 0 is the no-effect control and ±100 the full control effect.

SMILES | LMNA splice mod | Luc counter | PNC inhibitor | ALDH1A1 inh | HPGD block
O=C(OCC(=O)N1CCc2ccccc21)c1ccccc1 | -10% | -5% | -6 | 2% | -10%
CCCCCCn1c(SCC(C)C)nc2c1c(=O)[nH]c(=O)n2C | 14% | 9% | 35 | -1% | -16%
O=C(Cn1ncc(Cl)c(Cl)c1=O)N1CCc2ccccc21 | x | -3% | x | 10µM* | x
CCOc1cc2c3c(c1)C(C)=CC(C)(C)N3C(=O)C2=O | -19%[46 µM] | -5% | x | u | x
C[C@H](CN(C)C)C(O)(c1ccccc1)c1ccccc1 | x | -8%[7.66 µM] | x | 16%[13.5 µM] | -5%
O=c1nc(-c2ccccc2)c2ccccc2[nH]1 | 4% | 15% | 15 | u | u
O=C(CN1C(=O)CSc2ccccc21)N1CCc2ccccc21 | -7% | -3% | -90* | -9% | -5%
Cc1ccc(SCCC(=O)N2CCC(C(N)=O)CC2)cc1 | 4% | x | u | -14% | x
CCOC(=O)c1sc(NC(=O)CSc2nccc(C)n2)c(C#N)c1C | 2% | -4% | u | -1% | -8%
N#C/C(=C/c1ccc(N2CCCCCC2)o1)c1ccc(Cl)cc1 | u | -3% | -4 | 7.9µM* | u
CCOC(=O)COc1ccc2nsnc2c1Cl | 6% | -3% | 20 | u | u
Cc1nn(CCC#N)c2nc(-c3ccccc3)cc(C(F)(F)F)c12 | 17% | -5% | 45 | u | u
COC(=O)CC1C(=O)NCCN1C(=O)c1ccccc1 (stereo not drawn) | -1% | 2% | -22 | 9% | -15%
Cn1c(SCC(=O)N2c3ccccc3CCc3ccccc32)nnc1-c1cc2ccccc2cc1O | -8% | 2% | -4 | u | -3%
COc1ccc(Nc2oc(COc3ccc(Cl)cc3)nc2C#N)cc1 | 0% | -1% | 0 | -6% | 28µM*
CCC1CCCCN1S(=O)(=O)c1ccc(C(=O)Nc2sc3c(c2C(=O)NC)CCC3)cc1 (stereo not drawn) | 3%[46 µM] | x | x | x | x
Cc1ccc(OCc2nnc(SCc3cc(=O)[nH]c4ccccc34)n2-c2ccccc2)cc1 | 1% | 1% | -26 | 8% | 11µM*
O=C(NCCCCCNC(=O)c1ccco1)c1ccco1 | 5% | 1% | 30 | 28µM* | -14%
Cc1nn(CCc2nc(-c3ccco3)cs2)c2[nH]c(=O)cc(C(F)(F)F)c12 | 7% | -3% | u | 2.5µM* | u
C[C@@H]1C=C[C@](Cc2ccccc2)(C(=O)NCCN2CCOCC2)N1C(=O)c1ccccc1 | x | 1% | x | 1% | -6%
CC1CCN(S(=O)(=O)c2ccc(NC(=O)CSc3ncccc3C(=O)O)cc2)CC1 | 0% | 26% | 14 | 25µM* | 14µM*
Cc1cccn2c(/C=N/OCc3ccc(F)cc3)c(-c3ccc(Cl)cc3)nc12 | 16%[0.0737 µM] | 0% | -109* | -6% | u
Cc1ccccc1CN1CCC(CNc2ncnc3onc(-c4ccc(Cl)cc4)c23)CC1 | -20%[46 µM] | x | x | x | x
CCCC(CCC)C(=O)NC1CC(=O)N(c2ccc3c(c2)OCCO3)C1 (stereo not drawn) | 5%[46 µM] | x | x | x | x
Cc1cccc(Nc2n[nH]c(=S)s2)c1C | 10% | -3% | -20 | 3.5µM* | 10µM*
SMILES | LMNA splice mod | Luc counter | PNC inhibitor | ALDH1A1 inh | HPGD block
Cc1noc(C)c1CSc1nc2ccccc2n1CCc1ccccc1 | -7% | -2% | -1 | 28µM* | -28%
COCCCNC(=O)c1ccc(C(=O)NCCCOC)cc1 | 11% | 15% | 15 | 20% | -11%
CC1=C(n2nnc3ccccc32)C(c2ccccc2)C(C#N)=C(N)O1 (stereo not drawn) | -16% | 0% | u | 13µM* | u
CCOC(=O)CSc1nnc(-c2ccc(OC)cc2)n1CC | 4% | -1% | 15 | 2.5µM* | -5%
CCCCCC(=O)Nc1nc(C)c(-c2csc(Nc3ccccc3OC)n2)s1 | -2% | -2% | u | u | u
N#CCCN(CCC#N)C(=O)COc1ccc(Cl)cc1Cl | 7% | -2% | 22 | -6% | 0%
COc1ccc(-c2[nH]ncc2CN(C)CCc2c(C)n[nH]c2C)c(F)c1 | x | 9% | x | 10µM* | x
CNc1oc(C)nc1S(=O)(=O)c1ccc(C)cc1 | 14% | -5% | -3 | u | -7%
Cc1cc(C)c2c(c1)cc(C)c1nnc(SCC(=O)Nc3ccc(S(=O)(=O)N4CCCCC4)cc3)n12 | u | -1% | -25 | 20µM* | -7%
COc1ccc(Nc2nc(N)nc(CSc3n[nH]c(-c4ccccc4)n3)n2)cc1 | -16% | -7% | 35 | 2% | 22µM*
Cc1cc(C)nc(SCNC(=O)c2ccccc2)n1 | -3% | 1% | -9 | -8% | 14µM*
Cc1oc(-c2ccccc2)[n+]([O-])c1C | 7% | -2% | -20 | -3% | 8%
C=CCC(O)(/C=C/c1ccccc1)c1ccccc1 (stereo not drawn) | x | -1% | x | -1% | -12%
Cc1cc(C)n(C(=O)CNc2ccc(C)c(C)c2)n1 | u | -8% | u | 25µM* | -2%
COc1ccccc1NC(=O)C1=C(C)NC(SCC(=O)c2ccccc2)=C(C#N)C1c1ccco1 (stereo not drawn) | -5% | -1% | u | 14µM* | u
CC(C)c1ccc(/C=N/n2nnnc2Nc2ccccc2)cc1 | 2% | -3% | 38 | -2% | u
C/C(CC1CC2=C(CC1(C)C)C(C)(C)CCC2)=N\NC(N)=S (stereo not drawn) | u | -6% | -13 | 13µM* | u
Nc1nc(CCl)nc(Nc2ccccc2)n1 | x | x | x | 3% | x
Cc1nnc(NC(=O)CSc2nccn2-c2cccc(Cl)c2)s1 | -19%[46 µM] | x | x | x | x
CCCCc1noc2c1/C(=N\O)CC(c1ccccc1)C2 (stereo not drawn) | -14% | 1% | -3 | -1% | -21%
O=C(O)/C=C/C(=O)Nc1ccc(Oc2ccc(NC(=O)/C=C/C(=O)O)cc2)cc1 | 0% | -1% | 40 | u | -8%
NC(=O)/N=N/C(N)=O | x | x | x | 0.45µM* | 10µM*
Cc1ccc2nc(NCc3ccccc3)[nH]c2c1 | u | 13% | -103* | 6% | -1%
O=C(O)c1ccccc1C(=O)c1ccc(Oc2ccccc2)cc1 | -23% | -4% | -85* | 1% | -3%
O=C1CCCC2CCCCN12 (stereo not drawn) | x | -1%[39.9 µM] | x | 0%[186 µM] | 0%
SMILES | LMNA splice mod | Luc counter | PNC inhibitor | ALDH1A1 inh | HPGD block
CCN(CC)C(=O)C1CCCN(c2ccc([N+](=O)[O-])cc2)C1 (stereo not drawn) | x | 2% | x | 20µM* | x
COC(=O)CCC(=O)Oc1ccc(OC(=O)CCC(=O)OC)cc1 | u | 1% | -113* | u | -15%
O=[N+]([O-])c1cc(N(CCO)CCO)ccc1NCCO | x | x | x | u | -13%
Cn1cccc1C(=O)C(=O)Nc1cc(Cl)cc(Cl)c1 | -5% | 11µM* | u | u | u
O=C(c1ccco1)N(CCC(c1ccccc1)c1ccco1)Cc1ccc(F)cc1 (stereo not drawn) | u | 0% | -14 | 14µM* | -9%
CCOc1ccccc1C(=O)NN1C(=O)CCC1=O | -5% | -8% | -114* | -1% | -4%
